Results taken from the OligoGym collection.

Biological target: ALDH1A3
Experiment: pooled miR-30 sensor sort-seq; sequence = guide strand
Conditions: shRNA
Also: reference of the scale not given here.

Row | Sequence | sensor-assay potency score (higher = more potent)
1 | TTTTTGTGAACACGGCTGCTGT | -0.433
2 | TCATTGTTGATAAATATCTTGG | -0.45
3 | TAGTCGGTGCTATTCGCTCTTT | -0.888
4 | TATCTTGGTGAACTTGACCTCC | 0.362
5 | TTGTTGATAAATATCTTGGTGA | 0.169
6 | TTTTGTCGAACTGCTTTTGATC | -0.787
7 | TCTTTTTATCACTTCTTCGATA | -0.674
8 | TTTATCACTTCTTCGATACTTT | -0.132
9 | TTTCTTGGCATACTCCACGCTC | -0.65
10 | TCTGTTTTGACATCGAAGGGGT | 0.173
11 | TTGGTTGAAGAACACTCCCTGA | -0.48
12 | TTCGATACTTTTGAACTTCAGT | -0.228
13 | TTTGTGAACACGGCTGCTGTGA | -0.151
14 | TTTTTTGTGAACACGGCTGCTG | 0.356
15 | ATAAATATCTTGGTGAACTTGA | -0.0326
16 | TTTCCTGACATTTTAAAGCCAC | -0.397
17 | TTTTGAACTTCAGTATTGGTTG | -0.527
18 | TTCTTCGATACTTTTGAACTTC | 0.188
19 | TTGAAGGGTTACATGTAGCAAA | -0.786
20 | ATTGTTGATAAATATCTTGGTG | -0.0591

Biological target: ALDH9A1
Experiment: as above
Conditions: shRNA

Row | Sequence | sensor-assay potency score (higher = more potent)
21 | TTGATTAGTATCTACAAGGCAC | 0.363
22 | TTAGTTAATACACAAGGTCTCA | -0.528
23 | TCTTTCTGCACAAATACTCTTG | -0.35
24 | TAACATTCAGTTGTACTGCCTC | -0.0109
25 | TTGATGAGTGGACCCATCCTTG | -0.479
26 | TAATACACAAGGTCTCATGTAA | 0.189
27 | TTCACATCATTCCACAGCGTGG | -1.5
28 | TTCAGTTGTACTGCCTCTGTAA | -0.536
29 | TAATATTCGATTGTCACACGGC | 0.406
30 | TTTCTTGATTAGTATCTACAAG | -1.25
31 | TTCTTGATTAGTATCTACAAGG | -0.856
32 | TTAATTTGGGATCTTCAGGTAC | 0.221
33 | TAAAAAAATGTCAATGAGCTGA | -0.73
34 | TATAACCAAACGATCCACCTGG | 0.155
35 | TAATACTCCAGGCACTGCCAGG | -1.24
36 | TTGTTAATGAAGCACGTCCCAG | -1.05
37 | TTAAAGGGTAGCTCCACTGGTG | -0.285
38 | TAGATTTCCTCTATCGCAGTAG | 0.289
39 | TTTGCCACTTTGACAAACCCAA | -0.698
40 | TAACACTTTAGCACCCTGCTCC | 0.132
